# Experimental data published in PMC7862700, “An all-to-all approach to the identification of sequence-specific readers for epigenetic DNA modifications on cytosine”.
# Tests used:
# Assay in all cases: DAPPL (digital affinity profiling via proximity ligation, sequencing); 10 mM Tris-HCl pH 7.5, 50 mM NaCl, 1 mM DTT, 4% glycerol, room temperature, 30 min; GST-TFs on glutathione beads, 16-mer random dsDNA library, 0.1% formaldehyde crosslink after washing; high values mean tight binding
# Conditions in all cases: protein: recombinant; tags: N-terminal GST; dsDNA, one strand shown
# FLI1 = target: T1, FLI1 (Homo sapiens, UniProt Q01543 1-452)
# T1 sequence: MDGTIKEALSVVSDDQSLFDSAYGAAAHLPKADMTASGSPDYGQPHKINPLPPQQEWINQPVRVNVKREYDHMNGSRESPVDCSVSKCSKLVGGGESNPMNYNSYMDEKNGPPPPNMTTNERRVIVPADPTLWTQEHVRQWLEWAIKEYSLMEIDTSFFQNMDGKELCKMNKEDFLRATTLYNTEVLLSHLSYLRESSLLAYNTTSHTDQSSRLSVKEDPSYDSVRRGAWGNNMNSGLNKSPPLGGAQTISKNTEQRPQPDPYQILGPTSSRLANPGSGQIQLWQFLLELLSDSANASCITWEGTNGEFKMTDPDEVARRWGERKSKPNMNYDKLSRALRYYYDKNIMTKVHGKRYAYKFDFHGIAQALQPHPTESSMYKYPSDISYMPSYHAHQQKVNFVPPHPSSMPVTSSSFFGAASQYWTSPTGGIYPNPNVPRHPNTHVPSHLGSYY
# In short: (§1)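 Human transcription factors carrying a GST fusion were produced in yeast, bound to glutathione beads, tagged with DNA barcodes and pooled together with a tag-only sample. Each pool was held with 200 nmole of a random double-stranded 16-mer DNA library in Tris/NaCl/DTT/glycerol buffer for 30 min at room temperature, then washed, crosslinked in 0.1% formaldehyde, proximity-ligated with BsaI/T4 ligase (1 h, 37 °C), PCR-amplified and sequenced on an Illumina NextSeq500. Binding signal is the read frequency of each hexamer for a given factor divided by its frequency in the tag-only sample.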
# ELK1 = target: T2, ELK1 (Homo sapiens, UniProt P19419 1-428)
# T2 sequence: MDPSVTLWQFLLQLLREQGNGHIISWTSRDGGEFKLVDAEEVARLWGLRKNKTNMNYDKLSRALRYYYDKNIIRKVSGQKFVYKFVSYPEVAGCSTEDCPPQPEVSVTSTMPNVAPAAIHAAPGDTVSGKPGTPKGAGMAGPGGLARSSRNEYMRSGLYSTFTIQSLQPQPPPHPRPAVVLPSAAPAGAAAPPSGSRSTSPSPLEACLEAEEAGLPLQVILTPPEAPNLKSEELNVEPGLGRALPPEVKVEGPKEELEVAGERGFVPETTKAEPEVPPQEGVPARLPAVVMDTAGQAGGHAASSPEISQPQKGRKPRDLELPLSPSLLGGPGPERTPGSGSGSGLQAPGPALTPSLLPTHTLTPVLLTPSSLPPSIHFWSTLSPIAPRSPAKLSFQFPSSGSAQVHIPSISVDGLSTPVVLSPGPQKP
# In short: as §1
# GABPA = target: T3, GABPA (Homo sapiens, UniProt Q06546 1-454)
# T3 sequence: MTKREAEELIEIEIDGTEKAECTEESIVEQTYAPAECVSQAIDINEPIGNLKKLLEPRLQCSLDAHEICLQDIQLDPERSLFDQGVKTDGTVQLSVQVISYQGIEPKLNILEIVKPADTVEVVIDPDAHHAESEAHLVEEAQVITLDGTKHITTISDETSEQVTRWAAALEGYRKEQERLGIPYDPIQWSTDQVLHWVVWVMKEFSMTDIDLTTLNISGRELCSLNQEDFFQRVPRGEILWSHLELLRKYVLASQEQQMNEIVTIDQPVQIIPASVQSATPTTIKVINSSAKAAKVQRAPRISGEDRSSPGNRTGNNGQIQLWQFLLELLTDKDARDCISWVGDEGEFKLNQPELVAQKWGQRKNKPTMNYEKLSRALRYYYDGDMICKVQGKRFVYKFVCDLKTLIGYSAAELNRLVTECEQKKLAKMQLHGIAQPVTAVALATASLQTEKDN
# In short: as §1
# ERG = target: T4, ERG (Homo sapiens, UniProt P11308 1-479)
# T4 sequence: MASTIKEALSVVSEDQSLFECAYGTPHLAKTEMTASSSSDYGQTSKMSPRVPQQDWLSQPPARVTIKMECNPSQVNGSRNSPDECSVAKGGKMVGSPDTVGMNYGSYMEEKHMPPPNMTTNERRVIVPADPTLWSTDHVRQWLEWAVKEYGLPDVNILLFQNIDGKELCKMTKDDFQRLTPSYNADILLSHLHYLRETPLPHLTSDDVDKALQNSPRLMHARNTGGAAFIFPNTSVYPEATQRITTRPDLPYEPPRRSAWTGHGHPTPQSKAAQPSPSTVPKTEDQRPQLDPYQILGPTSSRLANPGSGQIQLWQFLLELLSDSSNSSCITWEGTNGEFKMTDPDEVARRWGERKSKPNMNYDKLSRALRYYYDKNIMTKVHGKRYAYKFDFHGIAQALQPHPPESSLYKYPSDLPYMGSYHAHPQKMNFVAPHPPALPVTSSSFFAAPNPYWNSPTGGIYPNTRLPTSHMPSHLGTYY
# In short: as §1
# ELF1 = ELF1 (Homo sapiens, UniProt P32519 1-619)
# ELF1, sequence (P32519 whole entry): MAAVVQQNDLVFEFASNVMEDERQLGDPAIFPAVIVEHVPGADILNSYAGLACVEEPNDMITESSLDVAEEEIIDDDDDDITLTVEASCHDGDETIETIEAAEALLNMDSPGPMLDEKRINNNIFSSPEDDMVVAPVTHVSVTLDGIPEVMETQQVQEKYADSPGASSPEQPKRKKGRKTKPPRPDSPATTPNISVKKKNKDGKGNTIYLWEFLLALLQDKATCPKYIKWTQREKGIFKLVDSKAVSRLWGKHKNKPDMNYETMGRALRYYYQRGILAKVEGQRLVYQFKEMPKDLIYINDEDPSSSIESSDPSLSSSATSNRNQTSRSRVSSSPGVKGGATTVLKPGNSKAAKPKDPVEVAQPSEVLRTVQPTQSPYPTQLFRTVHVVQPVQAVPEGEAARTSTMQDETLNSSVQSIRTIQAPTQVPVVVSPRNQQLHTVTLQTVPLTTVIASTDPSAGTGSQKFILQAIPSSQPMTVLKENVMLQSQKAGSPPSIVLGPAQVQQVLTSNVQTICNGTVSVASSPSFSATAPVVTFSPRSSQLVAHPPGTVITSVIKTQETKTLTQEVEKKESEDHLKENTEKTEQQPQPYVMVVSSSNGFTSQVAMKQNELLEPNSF
# In short: as §1
# EHF = target: T5, EHF (Homo sapiens, UniProt Q9NZC4 1-300)
# T5 sequence: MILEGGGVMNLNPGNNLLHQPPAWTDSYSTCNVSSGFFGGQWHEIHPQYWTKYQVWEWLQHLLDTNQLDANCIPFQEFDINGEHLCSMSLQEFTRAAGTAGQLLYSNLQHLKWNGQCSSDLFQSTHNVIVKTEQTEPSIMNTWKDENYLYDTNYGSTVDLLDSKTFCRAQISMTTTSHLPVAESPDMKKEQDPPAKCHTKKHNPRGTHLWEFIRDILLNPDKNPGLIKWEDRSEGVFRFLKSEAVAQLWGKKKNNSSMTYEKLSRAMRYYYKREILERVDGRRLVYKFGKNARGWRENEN
# In short: as §1
# SPI1 = SPI1 (Homo sapiens, UniProt P17947 1-270)
# In short: as §1
# SPIB = SPIB (Homo sapiens, UniProt Q01892 1-262)
# SPIB, sequence (Q01892 whole entry): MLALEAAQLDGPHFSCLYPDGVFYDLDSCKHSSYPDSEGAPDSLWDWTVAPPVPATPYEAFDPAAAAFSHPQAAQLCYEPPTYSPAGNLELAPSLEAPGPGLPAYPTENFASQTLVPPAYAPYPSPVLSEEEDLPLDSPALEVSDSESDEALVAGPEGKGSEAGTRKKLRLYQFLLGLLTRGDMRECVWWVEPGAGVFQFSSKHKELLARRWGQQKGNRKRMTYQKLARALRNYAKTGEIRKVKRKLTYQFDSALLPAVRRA
# In short: as §1
# ELK3 = target: T6, ELK3 (Homo sapiens, UniProt P41970 1-407)
# T6 sequence: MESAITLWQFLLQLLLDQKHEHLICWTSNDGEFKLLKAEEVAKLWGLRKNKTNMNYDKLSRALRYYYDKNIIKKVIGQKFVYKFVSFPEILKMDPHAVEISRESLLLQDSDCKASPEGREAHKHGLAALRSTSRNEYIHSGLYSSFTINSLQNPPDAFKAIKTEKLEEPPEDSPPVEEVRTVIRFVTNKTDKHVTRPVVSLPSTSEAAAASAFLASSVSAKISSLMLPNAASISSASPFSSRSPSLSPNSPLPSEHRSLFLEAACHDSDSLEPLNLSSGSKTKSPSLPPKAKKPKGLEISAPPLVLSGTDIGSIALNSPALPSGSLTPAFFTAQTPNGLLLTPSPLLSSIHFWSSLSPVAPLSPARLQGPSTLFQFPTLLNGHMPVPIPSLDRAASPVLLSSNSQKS
# In short: as §1
sequence,measurement,setting,value
GTGTTC,binding signal,FLI1,"1.13 fold enrichment (6-mer frequency, TF over GST control)"
same,binding signal,ELK1,"1.25 fold enrichment (6-mer frequency, TF over GST control)"
same,binding signal,GABPA,"1.26 fold enrichment (6-mer frequency, TF over GST control)"
same,binding signal,ERG,"1.22 fold enrichment (6-mer frequency, TF over GST control)"
same,binding signal,ELF1,"1.1 fold enrichment (6-mer frequency, TF over GST control)"
same,binding signal,EHF,"1.15 fold enrichment (6-mer frequency, TF over GST control)"
same,binding signal,SPI1,"1.28 fold enrichment (6-mer frequency, TF over GST control)"
same,binding signal,SPIB,"1.09 fold enrichment (6-mer frequency, TF over GST control)"
same,binding signal,ELK3,"1.1 fold enrichment (6-mer frequency, TF over GST control)"
